# Data published in ChEMBL document CHEMBL3988442, “University of Dundee, Small-Polar-MMV Screening Library” (2021).
# Values joined by “and” are separate entries in the source; they are usually repeats but may differ in a detail not shown here. Identical values can stand only once. For some of these results: Measured potencies and affinities stand elsewhere.
# Tests used:
# [1] = target: Protein translocase subunit SecA (Escherichia coli (strain K12)) (UniProt P10408); assay: Assay to Identify E. coli SecA ATPase Inhibitors; format: functional; design: scale not given: direction of the effect not stated beside the values; details: 30 µM
# [2] = target: T1, Ubiquitin-activating enzyme e1, putative (Leishmania donovani (strain BPK282A1)) (UniProt E9BSI1); assay: Leishmania donovani Ubiquitin Activating Enzyme (LdE1); format: functional; design: scale not given: direction of the effect not stated beside the values; details: 30 µM
# T1 sequence (whole entry): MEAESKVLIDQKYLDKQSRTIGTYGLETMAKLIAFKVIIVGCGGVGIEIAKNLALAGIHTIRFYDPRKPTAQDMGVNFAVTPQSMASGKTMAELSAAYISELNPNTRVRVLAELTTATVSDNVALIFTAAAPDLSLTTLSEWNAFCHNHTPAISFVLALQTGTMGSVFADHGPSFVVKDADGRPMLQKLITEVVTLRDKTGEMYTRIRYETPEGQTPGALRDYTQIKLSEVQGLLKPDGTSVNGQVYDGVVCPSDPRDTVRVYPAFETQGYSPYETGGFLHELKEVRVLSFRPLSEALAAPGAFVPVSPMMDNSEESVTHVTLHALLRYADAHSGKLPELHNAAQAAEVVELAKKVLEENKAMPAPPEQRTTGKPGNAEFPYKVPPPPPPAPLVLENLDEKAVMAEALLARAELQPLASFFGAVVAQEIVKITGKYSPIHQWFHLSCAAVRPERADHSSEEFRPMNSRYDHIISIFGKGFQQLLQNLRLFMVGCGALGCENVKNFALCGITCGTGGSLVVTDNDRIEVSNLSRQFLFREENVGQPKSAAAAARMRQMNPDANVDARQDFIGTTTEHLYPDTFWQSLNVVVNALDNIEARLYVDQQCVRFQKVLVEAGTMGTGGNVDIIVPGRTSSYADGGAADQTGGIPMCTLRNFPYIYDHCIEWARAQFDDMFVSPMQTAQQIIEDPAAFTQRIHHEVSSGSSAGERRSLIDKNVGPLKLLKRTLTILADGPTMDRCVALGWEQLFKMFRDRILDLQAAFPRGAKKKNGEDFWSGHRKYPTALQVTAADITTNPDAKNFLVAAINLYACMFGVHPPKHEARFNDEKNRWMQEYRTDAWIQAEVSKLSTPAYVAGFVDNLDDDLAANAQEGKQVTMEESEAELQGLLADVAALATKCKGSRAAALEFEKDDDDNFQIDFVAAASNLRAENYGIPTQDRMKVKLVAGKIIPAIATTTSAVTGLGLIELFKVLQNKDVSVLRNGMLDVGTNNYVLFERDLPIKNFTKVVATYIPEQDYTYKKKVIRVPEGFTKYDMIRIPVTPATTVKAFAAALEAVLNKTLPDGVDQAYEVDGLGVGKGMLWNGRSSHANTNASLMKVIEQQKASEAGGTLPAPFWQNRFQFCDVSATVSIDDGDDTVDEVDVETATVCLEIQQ
# [3] = target: T2, Aspartate--tRNA(Asp/Asn) ligase (Mycobacterium tuberculosis (strain ATCC 25618 / H37Rv)) (UniProt P9WFW3); assay: Assay for Asp RNA synthetase-1 from Mycobacterium tuberculosis; format: functional; design: scale not given: direction of the effect not stated beside the values; details: 30 µM; further: in the data most compounds retested in dose-response had high values
# T2 sequence (whole entry): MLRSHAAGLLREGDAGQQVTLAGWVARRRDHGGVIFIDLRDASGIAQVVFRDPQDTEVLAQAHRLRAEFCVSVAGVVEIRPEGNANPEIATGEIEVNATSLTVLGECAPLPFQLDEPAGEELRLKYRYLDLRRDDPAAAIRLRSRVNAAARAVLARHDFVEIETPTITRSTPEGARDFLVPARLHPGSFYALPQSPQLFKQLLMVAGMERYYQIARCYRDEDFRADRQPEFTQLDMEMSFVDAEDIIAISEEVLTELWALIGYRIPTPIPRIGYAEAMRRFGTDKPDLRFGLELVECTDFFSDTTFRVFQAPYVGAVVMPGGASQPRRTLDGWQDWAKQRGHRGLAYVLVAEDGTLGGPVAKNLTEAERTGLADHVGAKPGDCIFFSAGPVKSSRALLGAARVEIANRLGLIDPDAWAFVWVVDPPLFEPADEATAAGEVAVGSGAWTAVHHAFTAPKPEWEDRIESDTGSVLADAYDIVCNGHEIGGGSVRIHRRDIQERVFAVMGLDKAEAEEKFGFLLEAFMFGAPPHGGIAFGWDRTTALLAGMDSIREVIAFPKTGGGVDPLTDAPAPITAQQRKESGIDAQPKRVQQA
# [4] = target: AMP-activated protein kinase, AMPK (Homo sapiens) (UniProt P54646+O43741+P54619+Q9UGJ0+Q9Y478+Q13131+Q9UGI9); assay: AMP-dependent Kinase enzyme assay. An in vitro enzyme assay that detects ADP turnover that is directly proportional to AMPK activity. This uses naive AMPK that is activated during the assay with MK-8722; format: functional; design: scale not given: direction of the effect not stated beside the values; details: 30 µM
# [5] = target: Sialic acid-binding Ig-like lectin 9 (Homo sapiens) (UniProt Q9Y336); assay: Hs-Siglec9 ALPHAscreen SOP 20170721; design: scale not given: direction of the effect not stated beside the values; details: 10 µM
# Trypanosoma cruzi = assay: Trypanosoma cruzi phosphomannomutase and mannose-1-phosphate guanylyltransferase assay; format: functional; design: scale not given: direction of the effect not stated beside the values; details: 10 µM
# [6] = target: T3, Arginase-2, mitochondrial (Homo sapiens) (UniProt P78540); assay: in vitro enzyme assay to detect the production of urea directly proportional to the activity of Arginase II; format: functional; design: scale not given: in the data most compounds retested in dose-response had high values; details: 33.3 µM
# T3 sequence (whole entry): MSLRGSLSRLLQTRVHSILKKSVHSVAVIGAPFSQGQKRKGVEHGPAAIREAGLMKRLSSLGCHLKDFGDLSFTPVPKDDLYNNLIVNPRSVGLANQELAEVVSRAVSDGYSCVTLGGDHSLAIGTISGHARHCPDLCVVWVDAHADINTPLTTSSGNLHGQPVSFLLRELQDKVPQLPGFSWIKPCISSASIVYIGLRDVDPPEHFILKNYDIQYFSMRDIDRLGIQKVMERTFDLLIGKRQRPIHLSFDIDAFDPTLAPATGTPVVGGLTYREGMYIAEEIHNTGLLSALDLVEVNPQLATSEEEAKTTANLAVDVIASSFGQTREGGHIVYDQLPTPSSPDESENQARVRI
# [7] = target: T4, Proteasome subunit beta (Trypanosoma cruzi) (UniProt O96673); assay: Trypanosoma cruzi proteasome chymotrypsin-like activity (TcProtChymo) assay.; format: functional; design: scale not given: in the data most compounds retested in dose-response had high values; details: 9.37 µM
# T4 sequence (whole entry): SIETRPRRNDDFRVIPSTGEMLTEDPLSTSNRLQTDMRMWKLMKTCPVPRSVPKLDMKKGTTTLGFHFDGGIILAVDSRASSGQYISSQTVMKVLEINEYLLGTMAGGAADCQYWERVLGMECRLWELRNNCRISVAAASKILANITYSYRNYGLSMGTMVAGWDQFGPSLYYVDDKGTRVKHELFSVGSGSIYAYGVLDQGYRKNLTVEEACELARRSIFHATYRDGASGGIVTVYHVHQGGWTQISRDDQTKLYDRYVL
# Homo sapiens = organism: Homo sapiens; assay: To identify inhibition of the IFN signalling (Jak-Stat) pathway via expression of an eGFP reporter gene under the control of an IFN-stimulated response element (ISRE) containing MxA promoter.; format: functional; design: scale not given: direction of the effect not stated beside the values; details: 30 µM
# [8] = target: Shiga toxin 2 (Escherichia coli O157:H7) (UniProt P09385+P09386); assay: E. coli 0.157:H7 Shiga Toxin SOP - stx2 screening assay; format: functional; design: scale not given: direction of the effect not stated beside the values; details: 30 µM
# [9] = target: T5, Tyrosyl-tRNA synthetase, putative (Trypanosoma cruzi (strain CL Brener)) (UniProt Q4DSP6); assay: Trypanosoma cruzi tyrosyl tRNA synthetase (TcYRS) _High Tyrosine SOP; format: functional; design: scale not given: in the data most compounds retested in dose-response had high values; details: 30 µM
# T5 sequence (whole entry): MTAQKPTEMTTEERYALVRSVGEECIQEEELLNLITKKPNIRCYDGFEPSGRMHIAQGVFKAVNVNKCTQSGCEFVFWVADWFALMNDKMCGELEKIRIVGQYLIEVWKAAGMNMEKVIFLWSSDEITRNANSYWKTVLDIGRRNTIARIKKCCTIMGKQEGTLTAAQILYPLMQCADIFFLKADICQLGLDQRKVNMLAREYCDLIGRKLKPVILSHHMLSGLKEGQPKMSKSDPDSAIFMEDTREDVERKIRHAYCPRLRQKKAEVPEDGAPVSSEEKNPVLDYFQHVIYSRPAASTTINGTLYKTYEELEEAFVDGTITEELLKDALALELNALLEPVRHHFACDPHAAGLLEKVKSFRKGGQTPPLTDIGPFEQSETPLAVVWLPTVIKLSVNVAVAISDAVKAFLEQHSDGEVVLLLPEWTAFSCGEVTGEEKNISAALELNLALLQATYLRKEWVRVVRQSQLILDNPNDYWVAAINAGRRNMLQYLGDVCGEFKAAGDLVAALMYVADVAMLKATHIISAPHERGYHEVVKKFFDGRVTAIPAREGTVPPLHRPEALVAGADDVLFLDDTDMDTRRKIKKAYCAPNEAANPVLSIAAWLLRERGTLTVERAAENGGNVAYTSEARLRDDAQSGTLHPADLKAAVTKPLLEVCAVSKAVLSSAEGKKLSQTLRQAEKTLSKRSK
# [10] = target: T5, Tyrosyl-tRNA synthetase, putative (Trypanosoma cruzi (strain CL Brener)); assay: Trypanosoma cruzi tyrosyl tRNA synthetase (TcYRS) SOP; format: functional; design: scale not given: direction of the effect not stated beside the values; details: 30 µM
# [11] = target: Chromo domain-containing protein 1 (Saccharomyces cerevisiae (strain ATCC 204508 / S288c) (Baker's yeast)) (UniProt P32657); assay: ScCHD-1 Enzyme Inhibition Assay; format: functional; design: scale not given: in the data most compounds retested in dose-response had high values; details: 30 µM
# [12] = target: T6, Methionyl-tRNA synthetase, putative (Leishmania donovani (strain BPK282A1)) (UniProt E9BF75); assay: Leishmania donovani Methionine tRNA synthetase (LdMetRS):v7. Dose response assay; format: functional; design: conc 80 nM, time 150 minutes
# T6 sequence (whole entry): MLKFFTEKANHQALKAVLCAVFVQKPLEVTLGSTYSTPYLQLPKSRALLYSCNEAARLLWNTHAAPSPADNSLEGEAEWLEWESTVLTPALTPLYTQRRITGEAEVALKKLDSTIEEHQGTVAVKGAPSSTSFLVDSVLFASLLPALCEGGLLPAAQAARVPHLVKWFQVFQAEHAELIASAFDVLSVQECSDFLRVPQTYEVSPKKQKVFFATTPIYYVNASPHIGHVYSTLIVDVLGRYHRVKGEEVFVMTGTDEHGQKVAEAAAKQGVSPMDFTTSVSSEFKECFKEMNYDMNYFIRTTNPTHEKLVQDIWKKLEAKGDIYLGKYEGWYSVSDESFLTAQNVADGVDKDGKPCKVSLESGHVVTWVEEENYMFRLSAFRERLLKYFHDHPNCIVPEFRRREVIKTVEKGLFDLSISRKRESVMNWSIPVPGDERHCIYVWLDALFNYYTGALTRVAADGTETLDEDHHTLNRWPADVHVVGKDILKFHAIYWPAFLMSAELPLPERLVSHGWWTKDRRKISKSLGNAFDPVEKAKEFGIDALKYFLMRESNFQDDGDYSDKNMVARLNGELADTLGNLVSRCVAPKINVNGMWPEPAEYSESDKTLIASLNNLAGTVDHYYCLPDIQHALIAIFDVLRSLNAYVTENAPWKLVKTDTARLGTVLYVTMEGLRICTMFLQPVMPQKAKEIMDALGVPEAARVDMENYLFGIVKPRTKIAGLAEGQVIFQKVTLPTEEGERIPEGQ
# N/A = assay: Trypanosoma cruzi proteasome luciferase counter-screen; format: functional; design: scale not given: direction of the effect not stated beside the values; details: 9.37 µM
# Protein translocase subunit SecA (Escherichia coli (strain K12)), sequence (P10408 whole entry): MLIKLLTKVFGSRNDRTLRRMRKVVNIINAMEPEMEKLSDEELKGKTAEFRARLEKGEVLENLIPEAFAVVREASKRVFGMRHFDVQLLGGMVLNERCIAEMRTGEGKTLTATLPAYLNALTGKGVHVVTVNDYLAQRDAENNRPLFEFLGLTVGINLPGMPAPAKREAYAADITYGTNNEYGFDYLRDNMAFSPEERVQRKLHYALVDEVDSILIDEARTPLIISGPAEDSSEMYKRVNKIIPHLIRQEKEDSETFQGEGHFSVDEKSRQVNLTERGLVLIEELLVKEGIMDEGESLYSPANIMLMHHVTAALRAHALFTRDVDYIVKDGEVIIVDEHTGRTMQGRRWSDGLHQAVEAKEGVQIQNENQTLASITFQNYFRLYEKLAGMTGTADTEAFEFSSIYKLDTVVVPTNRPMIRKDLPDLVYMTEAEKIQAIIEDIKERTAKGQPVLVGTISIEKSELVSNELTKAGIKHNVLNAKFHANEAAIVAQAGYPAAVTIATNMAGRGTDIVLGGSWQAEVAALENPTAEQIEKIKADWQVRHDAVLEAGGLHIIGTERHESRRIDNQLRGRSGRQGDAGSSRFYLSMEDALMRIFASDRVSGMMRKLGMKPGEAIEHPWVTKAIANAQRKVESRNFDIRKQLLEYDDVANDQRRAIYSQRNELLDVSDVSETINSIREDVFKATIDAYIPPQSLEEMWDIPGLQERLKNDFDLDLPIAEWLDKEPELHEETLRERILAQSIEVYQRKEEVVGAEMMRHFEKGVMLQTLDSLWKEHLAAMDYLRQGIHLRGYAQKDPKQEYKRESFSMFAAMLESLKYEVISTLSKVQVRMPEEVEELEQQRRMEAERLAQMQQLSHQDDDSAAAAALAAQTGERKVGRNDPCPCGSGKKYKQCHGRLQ
# Chromo domain-containing protein 1 (Saccharomyces cerevisiae (strain ATCC 204508 / S288c) (Baker's yeast)), sequence (P32657 whole entry, the tested form may be a part): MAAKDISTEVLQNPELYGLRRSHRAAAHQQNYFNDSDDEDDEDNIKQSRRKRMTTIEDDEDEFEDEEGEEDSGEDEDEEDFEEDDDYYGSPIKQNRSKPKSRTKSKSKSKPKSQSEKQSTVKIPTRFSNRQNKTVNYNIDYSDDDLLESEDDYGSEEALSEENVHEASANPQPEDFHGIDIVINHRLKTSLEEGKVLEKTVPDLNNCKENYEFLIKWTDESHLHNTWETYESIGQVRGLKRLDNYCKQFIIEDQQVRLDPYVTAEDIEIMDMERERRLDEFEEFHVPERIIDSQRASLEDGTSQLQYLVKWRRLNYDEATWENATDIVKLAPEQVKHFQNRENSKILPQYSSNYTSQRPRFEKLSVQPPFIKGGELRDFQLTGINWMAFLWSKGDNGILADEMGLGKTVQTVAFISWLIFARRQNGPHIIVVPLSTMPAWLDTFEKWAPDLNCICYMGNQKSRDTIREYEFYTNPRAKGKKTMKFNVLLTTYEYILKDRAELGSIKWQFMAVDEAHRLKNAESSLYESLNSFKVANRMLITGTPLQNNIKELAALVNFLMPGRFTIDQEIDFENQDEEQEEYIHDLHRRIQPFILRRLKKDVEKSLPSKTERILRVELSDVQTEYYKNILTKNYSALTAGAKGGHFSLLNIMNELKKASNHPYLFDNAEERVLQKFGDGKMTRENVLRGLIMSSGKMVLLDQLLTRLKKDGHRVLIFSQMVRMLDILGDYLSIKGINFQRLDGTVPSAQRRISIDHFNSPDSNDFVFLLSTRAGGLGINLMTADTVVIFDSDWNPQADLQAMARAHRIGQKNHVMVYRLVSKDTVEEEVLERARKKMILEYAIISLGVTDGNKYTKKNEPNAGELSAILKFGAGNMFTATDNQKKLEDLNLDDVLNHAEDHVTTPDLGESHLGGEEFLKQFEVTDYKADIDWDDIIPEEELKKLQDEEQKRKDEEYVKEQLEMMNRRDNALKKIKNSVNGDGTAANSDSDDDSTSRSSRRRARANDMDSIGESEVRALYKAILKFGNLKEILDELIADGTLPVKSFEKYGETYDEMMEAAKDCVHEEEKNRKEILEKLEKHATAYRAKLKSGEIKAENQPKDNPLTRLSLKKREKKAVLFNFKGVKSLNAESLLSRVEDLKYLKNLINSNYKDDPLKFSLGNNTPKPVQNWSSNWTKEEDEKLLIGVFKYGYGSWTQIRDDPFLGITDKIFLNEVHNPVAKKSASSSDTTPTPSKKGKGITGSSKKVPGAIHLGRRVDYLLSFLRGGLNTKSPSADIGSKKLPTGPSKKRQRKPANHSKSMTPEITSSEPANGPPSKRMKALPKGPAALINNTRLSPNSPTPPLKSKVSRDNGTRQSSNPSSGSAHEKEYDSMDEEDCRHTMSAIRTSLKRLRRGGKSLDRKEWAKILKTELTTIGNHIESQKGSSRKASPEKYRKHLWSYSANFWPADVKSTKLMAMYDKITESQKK
# Sialic acid-binding Ig-like lectin 9 (Homo sapiens), sequence (Q9Y336 whole entry): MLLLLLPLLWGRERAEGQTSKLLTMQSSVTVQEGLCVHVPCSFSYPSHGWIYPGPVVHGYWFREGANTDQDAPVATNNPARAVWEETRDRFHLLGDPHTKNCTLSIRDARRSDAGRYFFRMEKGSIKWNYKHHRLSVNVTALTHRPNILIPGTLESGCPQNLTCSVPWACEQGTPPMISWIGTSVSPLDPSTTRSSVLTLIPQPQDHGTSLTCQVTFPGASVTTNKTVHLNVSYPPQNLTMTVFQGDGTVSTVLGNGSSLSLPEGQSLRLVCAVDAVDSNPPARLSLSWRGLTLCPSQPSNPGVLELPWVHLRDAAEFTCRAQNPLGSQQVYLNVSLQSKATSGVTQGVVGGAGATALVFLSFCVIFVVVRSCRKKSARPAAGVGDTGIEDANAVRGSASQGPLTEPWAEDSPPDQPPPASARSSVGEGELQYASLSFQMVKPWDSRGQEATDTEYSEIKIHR
compound,measurement,setting,value
COc1cc(CNCC(O)c2ccc(F)c(F)c2)cc2c1OCO2 (stereo unspecified),Percent Effect,[1],-2.52%
same,Percent Effect,[2],13.5%
same,Percent Effect,[3],1.66%
same,Percent Effect,[4],1.05%
same,Percent Effect,[5],3.77%
same,Percent Effect,Trypanosoma cruzi,-6.41%
same,Percent Effect,[6],0.185%
same,Percent Effect,[7],18.1%
same,Percent Effect,Homo sapiens,17.8%
same,Percent Effect,[8],-9.43%
same,Percent Effect,[9],7.92%
same,Percent Effect,[10],13.4%
same,Percent Effect,[11],-5.65%
FC(F)(F)c1cc(-c2cccs2)nc(N2CCN3CCCC3C2)n1 (stereo unspecified),PXC50,[12]; MAX_EFFECT 13.05483029,< 4
same,PXC50,[12]; MAX_EFFECT 13.8381201,< 4
Cn1cc(C(=O)Nc2ccccc2)c2ccccc21,PXC50,[12]; MAX_EFFECT 6.666666667,< 4
Clc1ccccc1Nc1ncnc(-n2cccc2)n1,PXC50,[12]; MAX_EFFECT 8.148148148,< 4
CC(Cn1cccn1)NCc1csc(-c2cccs2)n1 (stereo unspecified),Percent Effect,[1],-0.415%
same,Percent Effect,[2],5.41%
same,Percent Effect,[3],-4.5%
same,Percent Effect,[4],-7.34%
same,Percent Effect,[5],-3.93%
same,Percent Effect,Trypanosoma cruzi,-4.81%
same,Percent Effect,[6],-0.802%
same,Percent Effect,[7],79.3% and 83.2% and 84%
same,Percent Effect,N/A,52.8% and 51.5%
same,Percent Effect,Homo sapiens,17.6%
same,Percent Effect,[8],21.1%
same,Percent Effect,[9],7.39%
same,Percent Effect,[10],13.6%
same,Percent Effect,[11],-4.55%
